Compound activity deposited in PubChem BioAssay by several laboratories.
GDH-TPI counter-1 = GDH-TPI coupling enzyme inhibitors, primary screen, artefact control for M. tuberculosis FBA inhibitor project, biochemical, absorbance, full deck | GDH-TPI coupled enzyme counterscreen, NADH absorbance | inhibition, % at 4.8 µM | 360,000 compounds, 1.2% hits | AID 588335, 2011; in the data active = inhibition above about 30%
Mtb FBA inh = Mtb FBA enzyme inhibitors, primary screen, biochemical, fluorescence, strain H37Rv; Fructose-bisphosphate aldolase (Mycobacterium tuberculosis (strain ATCC 25618 / H37Rv)), …; purified M. tuberculosis FBA, fluorescence read-out; inhibition, % at 1 µM; 360,000 compounds, 2.3% hits; AID 588726, 2011
Target sequence (P9WQA3 whole entry, looked up): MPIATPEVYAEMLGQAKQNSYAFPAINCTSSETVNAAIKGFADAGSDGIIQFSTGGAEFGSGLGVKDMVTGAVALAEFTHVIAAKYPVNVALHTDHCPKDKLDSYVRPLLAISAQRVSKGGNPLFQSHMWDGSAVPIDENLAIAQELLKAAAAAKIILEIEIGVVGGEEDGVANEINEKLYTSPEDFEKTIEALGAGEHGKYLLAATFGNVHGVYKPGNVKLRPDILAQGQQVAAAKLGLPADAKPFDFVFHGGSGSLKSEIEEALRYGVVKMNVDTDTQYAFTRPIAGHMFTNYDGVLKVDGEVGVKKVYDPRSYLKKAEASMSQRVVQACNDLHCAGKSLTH
Mtb BioA inh = M. tuberculosis BioA enzyme inhibitors, primary screen, biochemical, plate reader, single point, HTS | 7,8-diaminopelargonic acid synthase BioA (Mycobacterium tuberculosis) | purified M. tuberculosis BioA enzyme | inhibition, % at 9.99 µM | 360,000 compounds, 0.096% hits; in the data active = inhibition above about 40%
FadD28 FP inh = inhibitors of FadD28 bisubstrate probe binding, primary screen, biochemical, fluorescence polarization, single point; inhibition, % at 12.5 µM; Mycobacterium tuberculosis FadD28 fatty-acid-AMP ligase; 360,000 compounds, 0.22% hits; in the data active = inhibition above about 8.5%, passing the limit was not always enough
SARS 3CLpro inh = SARS-CoV 3CLpro protease inhibitors, primary screen, biochemical, quenched FRET. Replicase polyprotein 1ab (Severe acute respiratory syndrome coronavirus), P0C6X7. recombinant SARS-CoV 3CLpro, quenched FRET peptide cleavage. inhibition, % at 6 µM. 290,000 compounds, 0.14% hits. AID 1706, 2009; in the data active = inhibition above about 12%
Mtb FBA confirm = M. tuberculosis aldolase blockers, biochemical, fluorescence, strain H37Rv, confirmation. shares compounds with Mtb FBA inh. purified M. tuberculosis FBA, fluorescence read-out. inhibition, % at 1 µM. 5,600 compounds, 78% hits. AID 651616, 2012
GDH-TPI counter-2 = GDH-TPI coupling enzyme inhibitors, artefact control for M. tuberculosis FBA inhibitor project, biochemical, fluorescence, high throughput | shares compounds with Mtb FBA inh | GDH-TPI coupled enzyme counterscreen | inhibition, % at 1 µM | 5,600 compounds, 81% hits | AID 652141, 2013; in the data active = inhibition above about 10%
Hits are given with their value; 0 = inactive; - = no result given; + = active, no number. Compounds with a hit are over-represented: about 3.1% of the library has one in this group of screens. Rule as the data show it, unless noted: active = inhibition above about 27%; inactive = the rest.

SMILES | GDH-TPI counter-1 | Mtb FBA inh | Mtb BioA inh | FadD28 FP inh | SARS 3CLpro inh | Mtb FBA confirm | GDH-TPI counter-2
CCCCCCNC(=O)c1cc(-c2ccco2)nc2ccccc12 | 0 | 0 | 0 | 0 | 0 | - | -
Cc1c(C)c2ccc(OC(C)C(=O)NCCCn3ccnc3)c(C)c2oc1=O (configuration not stated) | 0 | 55.3 | 0 | 0 | 0 | 66.6 | 50.7
CCOC(=O)c1sc(N)c(C(N)=O)c1C | 0 | 0 | 0 | 0 | 0 | - | -
CCOC(=O)c1cnn2c(N)c(C#N)cnc12 | 0 | 29 | - | 0 | 0 | 51 | 37
O=C(/C=C/c1ccc(Br)cc1)Nc1ccc(S(=O)(=O)Nc2ncccn2)cc1 | 0 | 0 | - | 0 | 0 | - | -
CCCCn1c(NC(C)=O)c(C#N)c2nc3ccccc3nc21 | 0 | 59 | 0 | 0 | 0 | 96 | 77
Cn1c(=O)c2cc(NC(=O)Nc3cccnc3)ccc2n1-c1ccc(C(C)(C)C)cc1 | 0 | 31 | 0 | 0 | - | 0 | 14
O=C(Nc1cccc(C(=O)O)c1)Nc1cccc2ccccc12 | 0 | 0 | 0 | 0 | 0 | - | -
CC(C)C(=O)Nc1cccc(-c2nc3ncccc3o2)c1 | 0 | 35 | 0 | 0 | 0 | 158 | 125
CN1CCN(C(=O)C[C@@H]2CC[C@H]3[C@@H](COc4ccc(NC(=O)C5CCCCC5)cc4C(=O)N3C)O2)CC1 | - | - | 0 | - | - | - | -
O=C(O)c1cccc([N+](=O)[O-])c1C(=O)Nc1cccc2ccccc12 | 0 | 48 | 0 | 0 | 0 | 116 | 99
C[C@H]1CN([C@@H](C)CO)C(=O)c2c(c3ccccc3n2C)-c2ccccc2CO[C@H]1CN(C)C(=O)c1ccc(F)cc1 | - | - | 0 | - | - | - | -
COc1ccccc1/C=N/NC(=O)c1ccc2c(c1)OCO2 | 0 | 0 | 0 | 0 | 0 | - | -
CCc1cc2c3c(c(=O)oc2cc1OCC(=O)OC)CCCC3 | 0 | 54 | 0 | 0 | 0 | 48 | 31
O=C(c1cc(-c2ccccc2Cl)nc2ccccc12)N1CCC1 | 0 | 0 | - | 0 | - | - | -
CCN(C(=S)Nc1cc(S(=O)(=O)N2CCOCC2)ccc1Cl)c1cccc2ccccc12 | 0 | 48.2 | - | 0 | 0 | 82.1 | 56.2
CCCCn1nc2cc(C(=O)NCc3ccc4c(c3)OCO4)ccc2c1OCC | 0 | 33.9 | 0 | 0 | 0 | 175.8 | 140.5
C[C@@H]1CN([C@H](C)CO)C(=O)c2cc(C3=CCCC3)cnc2O[C@H]1CN(C)C(=O)C1CCC1 | - | - | 0 | - | - | - | -
Nc1c(C(=O)OCC2CCCO2)c2nc3ccccc3nc2n1C1CCCCC1 (configuration not stated) | 0 | 0 | 0 | 0 | 0 | - | -
O=C(O)c1ccccc1NCCO | 0 | 48 | - | 0 | 0 | 138 | 123
CCOC(=O)C1CCN(C(=O)c2cccs2)CC1 | 0 | 0 | - | 0 | 0 | - | -
CCOC(=O)c1cn(Cc2ccccc2)c2cc(C)nn2c1=O | 0 | 52.5 | - | 0 | 0 | 103.5 | 86.5
CCC1(O)C(=O)OCc2c1cc1n(c2=O)Cc2cc3cc(O)ccc3nc2-1 (configuration not stated) | 0 | 29 | 0 | 0 | - | 133 | 120
O=C(C[C@H]1CC[C@H]2[C@@H](COC[C@H](O)CN2C(=O)C2CCCC2)O1)NCc1ccncc1 | - | - | 0 | - | - | - | -
CS(=O)(=O)NN1C(=O)c2ccccc2NC1c1cccc(O)c1 (configuration not stated) | 0 | 41 | 0 | 0 | 0 | 112 | 81
SMILES | GDH-TPI counter-1 | Mtb FBA inh | Mtb BioA inh | FadD28 FP inh | SARS 3CLpro inh | Mtb FBA confirm | GDH-TPI counter-2
O=c1cc(-c2ccco2)oc2ccccc12 | 0 | 85.5 | 0 | 0 | - | 0 | 0
O=C(O)c1ccc(C(=O)Nc2cccc3ccccc23)c(C(=O)O)c1 | 0 | 54 | 0 | 0 | 0 | 155 | 111
O=C(Nc1ccc(NC(=O)c2ccccc2O)cc1)Nc1ccc(F)cc1F | 0 | 34.4 | - | 0 | 0 | 53.2 | 51.1
C[C@H]1CN([C@@H](C)CO)C(=O)Cc2cc(NC(=O)Cc3cn(C)c4ccccc34)ccc2O[C@H]1CN(C)C(=O)Nc1ccccc1 | - | - | 0 | - | - | - | -
CN(C)C(=O)c1cccc(-c2ccc3c(c2)[C@H]2[C@H](CCN2Cc2nccs2)[C@@H](CO)N3)c1 | - | - | 0 | - | - | - | -
CCN(CC)CCN1C(=O)c2ccccc2NC1c1cccc(F)c1 (configuration not stated) | 0 | 50.6 | 0 | 0 | 0 | 27.3 | 21.3
COc1ccc(C(=O)NCCCNc2nc3cc(C)cc(C)c3cc2C#N)cc1 | 0 | 37 | 0 | 0 | - | 0 | 0
CC(C)CNC(=O)COC(=O)c1cc(Cl)cc(Cl)c1N | 0 | 78.2 | 0 | 0 | 0 | + | +
CCC(=O)Nc1ccc2c(c1)C(=O)N(C)C[C@@H](OC)[C@H](C)CN(Cc1ccccn1)[C@H](C)CO2 | - | - | 0 | - | - | - | -
N#Cc1c(N)n(CCNC(=O)c2ccccc2)c2nc3ccccc3nc12 | 0 | 98 | - | 0 | 0 | + | +
CCCCN(CC)CCCNC(=O)c1cc2cc3ccc(C)cc3nc2o1 | 35 | 95 | - | 0 | 0 | 78 | 70
Cc1ccc(-n2cnc(=O)c3cccnc32)cc1 | 0 | 0 | - | 0 | 0 | - | -
O=C(Nc1cccc2ccccc12)N(CCO)C1CCS(=O)(=O)C1 (configuration not stated) | 0 | 61.1 | 0 | 0 | 0 | 107.9 | 104.6
CCN1CCc2c(sc3c2c(NCc2ccco2)nc2nnnn23)C1 | 0 | 64.2 | 0 | 0 | 0 | 0 | 0
O=C(Nc1ccc2oc(-c3ccccc3F)nc2c1)c1ncn[nH]1 | 0 | 37.2 | 0 | 0 | 0 | 158.5 | 143.4
O=C(C[C@H]1C=C[C@H](NC(=O)C2CCC2)[C@@H](CO)O1)NCCCN1CCOCC1 | - | - | 0 | - | - | - | -
Cc1cc(OC(C)C(=O)NCc2cccnc2)c2c(C)cc(=O)oc2c1 (configuration not stated) | 0 | 108 | 0 | 0 | 0 | + | +
CNc1ncnc2sc(-c3ccccc3)cc12 | 0 | 45.6 | 0 | 0 | 0 | 52.0 | 35.7
Cc1ccc(-c2nc3ncccc3o2)cc1NC(=O)C(C)(C)C | 0 | 29.7 | 0 | 0 | 0 | 0 | 22.4
Cc1ccnc(NC(c2ccccc2)c2ccc3cccnc3c2O)c1 (configuration not stated) | 0 | 0 | 0 | - | - | - | -
